# Records with an inconclusive call do not appear. Unmarked numbers belong to inactive results. Activity calls are given as the source filed them. The call rests on the fitted dose curve; in most records, active means well fitted inhibition curve with a large enough effect; inconclusive means small, poorly fitted or top-dose-only effect; inactive means flat fitted curve, though single readings scatter.
# What was measured:
# CRL-7250 = normal cell line; assay: Cytotoxic Profiling of Annotated Libraries Using Quantitative High-Throughput Screening (AID 1296008); settings: Five cell lines viability, CellTiter-Glo ATP luminescence, 48-72 h; max response: active compounds read low; further: nearly all actives have a fitted effect of over 60% in size
# In short: (§1)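 Cytotoxicity was measured as CellTiter-Glo ATP luminescence, read after 10 min at room temperature. Compound treatment of the cells lasted 48 or 72 hr at 37 degrees Celsius in a qHTS format.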
# HEK293 = assay: as above; settings: Five cell lines viability, CellTiter-Glo ATP luminescence, 48-72 h; max response: active compounds read low
# In short: as §1
# On the % scale 0 is the no-effect control and ±100 the full control effect; potency means the concentration at half of the fitted maximal effect.
compound,measurement,setting,value
CC1(C(=O)O)CCCC2(C)C3=CCC4CC3(CCC12)CC4CO (stereo not drawn),max response,CRL-7250,-23%
same,max response,HEK293,-3.78%
CON(C)C(=O)[C@H](O)[C@H](Cc1ccccc1)NC(=O)c1cc2cc(Cl)ccc2[nH]1,outcome,CRL-7250,inactive
same,max response,HEK293,-8.5%
CCC[C@@H]1O[C@@H]2C[C@H]3[C@@H]4CCC5=CC(=O)C=C[C@]5(C)[C@H]4[C@@H](O)C[C@]3(C)[C@]2(C(=O)CO)O1,max response,CRL-7250,0.403%
same,max response,HEK293,0.791%
NCCCNc1ccc(Nc2nccc(Nc3cc(C4CC4)[nH]n3)n2)cc1,Potency,CRL-7250,731 nM (active)
same,Potency,HEK293,1030 nM (active)
COc1cc(N)c(Cl)cc1C(=O)NC[C@@H]1CCN2CCC[C@@H]12,max response,CRL-7250,-16.7%
same,max response,HEK293,-3.94%
CC1(O)CCCC2(C)C1CCC13CC(CO)C(CCC12)C3 (stereo not drawn),max response,CRL-7250,-2.17%
same,max response,HEK293,-21.4%
COC(=O)C1=C2Nc3ccccc3C23CCN2CCCC(C(C)O)(C1)C23 (stereo not drawn),outcome,CRL-7250,inactive
same,max response,HEK293,-3.43%
OC[C@H]1O[C@@H](OC[C@H]2O[C@@H](OC/C=C/c3ccccc3)[C@H](O)[C@@H](O)[C@@H]2O)[C@@H](O)[C@@H]1O,max response,CRL-7250,0.699%
same,max response,HEK293,4.4%
CC(=O)O[C@@H]1C[C@H](O)[C@@]23CO[C@H](O)[C@]1(C)C2C[C@@H](O)[C@]1(C)C3C(=O)[C@H](OC(C)=O)[C@@]2(C)[C@H](c3ccoc3)C[C@H]3O[C@]321 (stereo partly drawn),Potency,CRL-7250,485 nM (active)
same,Potency,HEK293,343 nM (active)
C[C@@H]1O[C@@H](O[C@@H]2[C@@H](O)[C@H](O[C@H]3CC[C@@]4(C)C(CC[C@]5(C)C4CC=C4[C@@H]6CC(C)(C)CC[C@]6(C(=O)O[C@@H]6O[C@H](CO)[C@@H](O)[C@H](O)[C@H]6O)CC[C@]45C)C3(C)C)O[C@H](C(=O)O)[C@H]2O)[C@H](O)[C@H](O)[C@H]1O (stereo partly drawn),outcome,CRL-7250,inactive
same,max response,HEK293,3.46%
CCC(O)(C(=O)OCc1ccccc1NC(=O)CCC(=O)O)C(C)O (stereo not drawn),outcome,CRL-7250,inactive
same,max response,HEK293,-0.446%
CCc1c(-c2ccccc2)c(-c2ccccc2)nn1-c1ccccc1-c1cccc(OCC(=O)O)c1,max response,CRL-7250,-8.36%
same,max response,HEK293,-14.2%
C=C1CCC2C(C)(C(=O)O)CCCC2(C)C1CC/C(=C\CO)CO (stereo not drawn),max response,CRL-7250,0.544%
same,max response,HEK293,2.54%
CC(C)=CC/C=C(\C)[C@H]1CC[C@]2(C)[C@@H]1[C@H](O)C[C@@H]1[C@@]3(C)CC[C@H](O)C(C)(C)[C@@H]3[C@@H](O[C@@H]3O[C@H](CO)[C@@H](O)[C@H](O)[C@H]3O)C[C@]12C,max response,CRL-7250,2.02%
same,max response,HEK293,-11.4%
c1ccc(-c2ncc(CN3CCN(c4ncccn4)CC3)[nH]2)cc1,max response,CRL-7250,-0.931%
same,max response,HEK293,0.625%
CN1CCc2nc(C(=O)N[C@@H]3C[C@@H](C(=O)N(C)C)CC[C@@H]3NC(=O)C(=O)Nc3ccc(Cl)cn3)sc2C1,max response,CRL-7250,3.08%
same,max response,HEK293,-78.6%
CC1CC[C@]2(C(=O)O)CC[C@]3(C(=O)O)C(=CCC4[C@@]5(C)CC[C@H](O[C@@H]6O[C@H](CO)[C@@H](O)[C@H](O)[C@H]6O)C(C)(C)C5CC[C@]43C)C2C1C (stereo partly drawn),max response,CRL-7250,-9.19%
same,max response,HEK293,-4.94%
CC(=O)C1=CCC2C3CCC4CC(O[C@@H]5O[C@H](CO)[C@@H](O[C@@H]6O[C@@H](C)[C@H](O)[C@@H](O)[C@H]6O)[C@H](O)[C@H]5O[C@@H]5O[C@H](CO)[C@@H](O)[C@H](O)[C@H]5O)CCC4(C)C3CCC12C (stereo partly drawn),max response,CRL-7250,-10.3%
same,max response,HEK293,-11.1%
CC(=O)C12OC(C)(C)OC1CC1C3CCC4=CC(=O)C=CC4(C)C3(F)C(O)CC12C (stereo not drawn),max response,CRL-7250,-7.35%
same,max response,HEK293,-19.2%
CO[C@H]1/C=C/[C@@](C)(O)/C=C/C(=O)O[C@H](C)[C@@H](C)CC/C=C/1C,max response,CRL-7250,-17.6%
same,max response,HEK293,-82.6%
C[C@H]1O[C@@H](O[C@H]2CC[C@@]3(C)C(CC[C@]4(C)C3CC=C3C5CC(C)(C)CC[C@]5(C(=O)O)CC[C@]34C(=O)O)C2(C)C)[C@H](O)[C@@H](O)[C@@H]1O (stereo partly drawn),outcome,CRL-7250,inactive
same,max response,HEK293,-5.54%
CCCCOC(=O)NC(=O)C1c2ccccc2Oc2ccccc21,max response,CRL-7250,-2.73%
same,outcome,HEK293,inactive
COc1cc(C)c(C(=O)Oc2cc(C)c(C(=O)Oc3cc(C)c(C(=O)NC(C)C(=O)O)c(O)c3)c(O[C@@H]3O[C@H](CO)[C@@H](O)[C@H](O)[C@H]3OC(C)=O)c2)c(OC)c1 (stereo partly drawn),max response,CRL-7250,-13.8%
same,max response,HEK293,-3.13%
O=C(O)Cc1ccc2oc(-c3ccc(NC(=O)/C=C/c4ccc(Br)cc4)c(F)c3)nc2c1,max response,CRL-7250,4.13%
same,max response,HEK293,-7.74%
